For eight compounds, growth results are on record in PubChem BioAssay (NCI).

About 83,000 compounds went through this panel and 20% of them were active in at least one assay; those are over-represented in the sample as a whole.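 In brief: 96-well plates, 48 h treatment, single concentration, percent growth endpoint.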 A number with no mark means an inactive call. Activity calls are given as the source filed them. How the source made its calls: active means growth percent below 10; inactive means the rest.

Some test systems named below: SK-MEL-2 melanoma; EKVX NSCLC; SN12C renal; UO-31 renal; TK-10 renal; ACHN renal; CAKI-1 renal; A498 renal; MOLT-4 leukemia; SR leukemia; RPMI-8226 leukemia; OVCAR-8 ovarian; OVCAR-5 ovarian; OVCAR-4 ovarian; SK-OV-3 ovarian; IGROV1 ovarian; OVCAR-3 ovarian; HS 578T breast; NCI/ADR-RES ovarian.
What all share (experiment): NCI-60 one-dose screen, 48 h (100 = growth as untreated, 0 = no growth, -100 = all killed)
What all share (details): 10 µM unless noted

Take `C=C1C(=O)O[C@H]2[C@H]1CC/C(COC(=O)C(=O)c1c[nH]c3ccccc13)=C\CC[C@@]1(C)O[C@@H]21`: the growth in the experiment with SK-MEL-2 melanoma was -57.5% (active); in the experiment with EKVX NSCLC, 48.2%; in the experiment on SN12C renal, -46.7% (active); in the experiment on UO-31 renal, -93.3% (active); in the experiment with TK-10 renal, -32.3% (active); in the experiment with ACHN renal, -36% (active). The growth in the experiment on CAKI-1 renal was -33.8% (active); with A498 renal, -17.9% (active); in the experiment with MOLT-4 leukemia, -24.6% (active); in the experiment with SR leukemia, 1.82% (active); in the experiment on RPMI-8226 leukemia, -29.8% (active); in the experiment on OVCAR-8 ovarian it was -6.78% (active). Moreover, the growth was -5.59% (active) in the experiment on OVCAR-5 ovarian; 17.9% with OVCAR-4 ovarian; 85.1% in the experiment on SK-OV-3 ovarian; -69.8% (active) in the experiment on IGROV1 ovarian; -82.2% (active) with OVCAR-3 ovarian; 10.7% in the experiment on HS 578T breast. For the same compound, in the experiment on NCI/ADR-RES ovarian, the growth was 17.9%.
For the compound `Cc1cc[c-]cc1.Fc1c[c-]c(-c2ccccn2)c(F)c1.[Pt+2].c1ccc(P(C[PH+](c2ccccc2)c2ccccc2)c2ccccc2)cc1`, the growth in the experiment on SK-MEL-2 melanoma was 4.88% (active); in the experiment on EKVX NSCLC it was 7.66% (active); in the experiment on SN12C renal it was 6.18% (active); in the experiment with UO-31 renal, 11.4%; in the experiment with TK-10 renal, 31.5%; with ACHN renal, -1.88% (active). For the same compound, the growth in the experiment with CAKI-1 renal was 0.998% (active); with A498 renal, 9.17% (active); in the experiment with MOLT-4 leukemia, 10.7%; in the experiment on SR leukemia, 16.8%; in the experiment on RPMI-8226 leukemia it was -4.4% (active); in the experiment with OVCAR-8 ovarian, 11%. Moreover, the growth in the experiment with OVCAR-5 ovarian is 23.6%; with OVCAR-4 ovarian it was -2.01% (active); in the experiment with SK-OV-3 ovarian, -3.95% (active); in the experiment on IGROV1 ovarian, 23.5%; in the experiment with OVCAR-3 ovarian it was 12.9%; in the experiment on HS 578T breast, 39.6%. In addition, the growth in the experiment on NCI/ADR-RES ovarian was 87.3%.
With `O=C1CC(N2C(=O)/C(=C/C(Cl)=C\c3ccc([N+](=O)[O-])cc3)SC2=S)C(=O)N1c1ccc(O)cc1` (configuration not stated), the growth with SK-MEL-2 melanoma was -9.67% (active); with EKVX NSCLC it was -2.89% (active); in the experiment with SN12C renal, -8.4% (active); in the experiment with UO-31 renal, -75.2% (active); in the experiment on TK-10 renal, -1.39% (active); in the experiment on ACHN renal, -71.4% (active). The growth in the experiment with CAKI-1 renal is 7.93% (active); in the experiment with A498 renal, -26.8% (active); in the experiment with MOLT-4 leukemia, 2.92% (active); in the experiment with SR leukemia, -13.4% (active); in the experiment on RPMI-8226 leukemia, -15.1% (active); in the experiment on OVCAR-8 ovarian, 11.6%. In addition, the growth is -56.5% (active) with OVCAR-5 ovarian; 14.1% with OVCAR-4 ovarian; 33.5% with SK-OV-3 ovarian; -45.8% (active) with IGROV1 ovarian; -16.4% (active) in the experiment on OVCAR-3 ovarian; 15.5% in the experiment with HS 578T breast. In the experiment on NCI/ADR-RES ovarian, the growth was 3.58% (active).
Take `CC/C=C\C[C@H](O)C/C=C1/C(=O)C=C[C@@H]1C/C=C\CCCC(=O)OC`: the growth was -2.28% (active) with SK-MEL-2 melanoma; 35.5% with EKVX NSCLC; -7.19% (active) in the experiment with SN12C renal; -75.1% (active) in the experiment with UO-31 renal; -1.5% (active) in the experiment on TK-10 renal; -57.5% (active) in the experiment on ACHN renal. Further, the growth is -15.6% (active) in the experiment with CAKI-1 renal; 103% in the experiment with A498 renal; -6.76% (active) in the experiment on MOLT-4 leukemia; -4.28% (active) with SR leukemia; -11.5% (active) in the experiment on RPMI-8226 leukemia; -6.94% (active) in the experiment on OVCAR-8 ovarian. The growth with OVCAR-5 ovarian is 27.1%; in the experiment on OVCAR-4 ovarian, 36.8%; in the experiment on SK-OV-3 ovarian, 35.9%; with IGROV1 ovarian, 0.514% (active); in the experiment with OVCAR-3 ovarian, -6.12% (active); in the experiment on HS 578T breast, 41.1%. In the experiment on NCI/ADR-RES ovarian, the growth is 20.6%.
Regarding `CC1O[C@@H](OC2[C@H](OC(=O)/C=C/c3ccc(O)c(O)c3)C(COC3O[C@H](C)C(O)C(O)[C@@H]3O)O[C@@H](OCCc3ccc(O)c(O)c3)[C@H]2O)[C@@H](O)C(O)[C@H]1O` (some centres not stated), the growth in the experiment on SK-MEL-2 melanoma was 99.6%; in the experiment on EKVX NSCLC, 91.2%; with SN12C renal, 106%; with UO-31 renal it was 89.9%; in the experiment on TK-10 renal, 100%; in the experiment with ACHN renal, 103%. The growth with CAKI-1 renal is 97.3%; in the experiment on A498 renal, 107%; in the experiment with MOLT-4 leukemia it was 99.1%; with SR leukemia, 105%; in the experiment with RPMI-8226 leukemia it was 104%; in the experiment with OVCAR-8 ovarian it was 106%. Also, the growth in the experiment with OVCAR-5 ovarian was 105%; with OVCAR-4 ovarian, 104%; in the experiment on SK-OV-3 ovarian, 90.3%; in the experiment with IGROV1 ovarian, 102%; in the experiment on OVCAR-3 ovarian, 108%; with HS 578T breast, 108%. Further, the growth in the experiment with NCI/ADR-RES ovarian was 116%.
In the case of `CC/C=C1/C(=O)C=C[C@@H]1C/C=C\CCCC(=O)O`, the growth is 87% in the experiment on SK-MEL-2 melanoma; 101% in the experiment on EKVX NSCLC; 79.9% with SN12C renal; 103% in the experiment on UO-31 renal; 105% with TK-10 renal; 85.5% in the experiment with ACHN renal. Besides, the growth was 84.9% with CAKI-1 renal; 104% in the experiment with A498 renal; 9.64% (active) in the experiment with MOLT-4 leukemia; 20% with SR leukemia; 19.9% in the experiment on RPMI-8226 leukemia; 66.5% in the experiment with OVCAR-8 ovarian. Moreover, the growth with OVCAR-5 ovarian was 123%; in the experiment with OVCAR-4 ovarian, 86.9%; in the experiment on SK-OV-3 ovarian, 111%; with IGROV1 ovarian, 114%; with OVCAR-3 ovarian, 82.2%; with HS 578T breast, 69.1%. Besides, in the experiment on NCI/ADR-RES ovarian, the growth was 91.5%.
On to `Cc1occc1-c1n[nH]c(=S)n1N1C(=O)CSC1=S`, for which the growth in the experiment with SK-MEL-2 melanoma was 107%; in the experiment on EKVX NSCLC, 99.1%; with SN12C renal it was 99.2%; in the experiment on UO-31 renal it was 77.6%; with TK-10 renal, 99%; in the experiment with ACHN renal it was 102%. Further, the growth with CAKI-1 renal was 85.4%; in the experiment with A498 renal it was 101%; in the experiment on MOLT-4 leukemia it was 99.7%; with SR leukemia, 102%; with RPMI-8226 leukemia, 93.8%; in the experiment on OVCAR-8 ovarian, 101%. Further, the growth is 99.6% with OVCAR-5 ovarian; 107% in the experiment with OVCAR-4 ovarian; 106% in the experiment with SK-OV-3 ovarian; 102% with IGROV1 ovarian; 103% in the experiment with OVCAR-3 ovarian; 101% in the experiment on HS 578T breast. In addition, the growth in the experiment with NCI/ADR-RES ovarian is 101%.
As to `Cc1ccc(Cc2cnc(NC(=O)c3ccc4noc(-c5ccccc5)c4c3)s2)cc1`, the growth with SK-MEL-2 melanoma was 99.7%; in the experiment on EKVX NSCLC, 79.1%; with SN12C renal, 85.9%; in the experiment on UO-31 renal it was 81.9%; in the experiment on TK-10 renal it was 109%; in the experiment on ACHN renal, 99%. In addition, the growth was 78.2% in the experiment with CAKI-1 renal; 102% in the experiment on A498 renal; 90.2% in the experiment with MOLT-4 leukemia; 85% in the experiment on SR leukemia; 79.3% in the experiment with RPMI-8226 leukemia; 89.1% in the experiment on OVCAR-8 ovarian. For the same compound, the growth in the experiment with OVCAR-5 ovarian is 105%; in the experiment on OVCAR-4 ovarian it was 86.4%; in the experiment on SK-OV-3 ovarian, 108%; in the experiment on IGROV1 ovarian, 96.3%; in the experiment with OVCAR-3 ovarian, 107%; in the experiment on HS 578T breast, 95.7%. Moreover, the growth in the experiment on NCI/ADR-RES ovarian was 92.5%.
